In the supplement of paper PMC6555819:

What was measured:
Assay in all cases: PBM binding z-score (relative to random genomic background probes); higher = stronger binding; sequences stand for … in GC…GCGATTGACAGCGTAGAATGAAGG
[1] = test system: FXR:RXRa (NR concentration 270 nM, RXRa partner concentration 90 nM)
In short: (§1)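 Binding z-scores take random background probes as their reference. They come from custom Agilent 4×180K protein-binding microarrays incubated 1 h with ligand-free nuclear receptor dimers, with antibodies against each partner (one per run) detecting binding. Scanned fluorescence was regression-normalized.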

[2] = test system: LXRa:RXRa (NR concentration 270 nM, RXRa partner concentration 90 nM)
In short: as §1

[3] = test system: LXRa homodimer (NR concentration 270 nM)
In short: as §1

[4] = test system: LXRb:RXRa (NR concentration 270 nM, RXRa partner concentration 90 nM)
In short: as §1

[5] = test system: LXRb homodimer (NR concentration 270 nM)
In short: as §1

[6] = test system: PPARa:RXRa (NR concentration 270 nM, RXRa partner concentration 90 nM)
In short: as §1

[7] = test system: PPARg:RXRa (NR concentration 180 nM, RXRa partner concentration 90 nM)
In short: as §1

[8] = test system: PPARg:RXRa 270nM:90nM, anti-RXR (NR concentration 270 nM, RXRa partner concentration 90 nM)
In short: as §1

[9] = test system: PPARg:RXRa 30nM:10nM, anti-RXR (NR concentration 30 nM, RXRa partner concentration 10 nM)
In short: as §1

[10] = test system: PPARg:RXRa 90nM:30nM, anti-RXR (NR concentration 90 nM, RXRa partner concentration 30 nM)
In short: as §1

[11] = test system: PPARg:RXRa DBDmut IVT, anti-RXR (DBD mutation: RXRa K156A/R161A, NR concentration 270 nM, RXRa partner concentration 90 nM)
In short: as §1

[12] = test system: PPARg:RXRa IVT, anti-PPARg (NR concentration 270 nM, RXRa partner concentration 90 nM)
In short: as §1

[13] = test system: PPARg DBDmut:RXRa IVT, anti-PPARg (DBD mutation: PPARg1 K132A/R137A, NR concentration 270 nM, RXRa partner concentration 90 nM)
In short: as §1

[14] = test system: PPARg DBDmut IVT, anti-PPARg (DBD mutation: PPARg1 K132A/R137A, NR concentration 270 nM)
In short: as §1

[15] = test system: PPARg homodimer (NR concentration 180 nM)
In short: as §1

[16] = test system: PXR:RXRa (NR concentration 270 nM, RXRa partner concentration 90 nM)
In short: as §1

[17] = test system: PXR homodimer (NR concentration 270 nM)
In short: as §1

[18] = test system: RARa:RXR (NR concentration 270 nM, RXRa partner concentration 90 nM)
In short: as §1

[19] = test system: RARa homodimer (NR concentration 270 nM)
In short: as §1

[20] = test system: RARb:RXRa (NR concentration 270 nM, RXRa partner concentration 90 nM)
In short: as §1

| Sequence | PBM binding z-score [1] | PBM binding z-score [2] | PBM binding z-score [3] | PBM binding z-score [4] | PBM binding z-score [5] | PBM binding z-score [6] | PBM binding z-score [7] | PBM binding z-score [8] | PBM binding z-score [9] | PBM binding z-score [10] | PBM binding z-score [11] | PBM binding z-score [12] | PBM binding z-score [13] | PBM binding z-score [14] | PBM binding z-score [15] | PBM binding z-score [16] | PBM binding z-score [17] | PBM binding z-score [18] | PBM binding z-score [19] | PBM binding z-score [20] |
| --- | --- | --- | --- | --- | --- | --- | --- | --- | --- | --- | --- | --- | --- | --- | --- | --- | --- | --- | --- | --- |
| GGAACGAGGGGAAAGTTGATAGCATCTGTCGACG | -0.0769 | -0.0261 | -0.204 | 0.087 | 0.0705 | 2.88 | 4.27 | 6.01 | 3.53 | 6.53 | 1.59 | 1.99 | 0.258 | -1.07 | 0.339 | -0.114 | -0.142 | -0.0298 | 0.277 | 0.213 |
| TCTAGTTGGTCACGGAGGTCACAGACGACGGGTA | 3.38 | 3.46 | 1.88 | 3.32 | 0.321 | 4.34 | 3.91 | 4.32 | 3.41 | 3.8 | 2.62 | 4.51 | 0.854 | 1.64 | 3.09 | 4.61 | 0.763 | 4.83 | 1.36 | 3.96 |
| CGAACTAGGACATTGACAGGACAGTGAATAGTAA | -0.0957 | -0.0769 | 0.0961 | -0.38 | -0.79 | 0.451 | 0.933 | 0.247 | 0.384 | 0.344 | 4.34 | 3.36 | 1.39 | 0.241 | 0.296 | -0.136 | 0.135 | -0.244 | -0.0168 | 0.136 |
| ATCTCTAGGTCAAGATAGTTCAGTGAATGCAAAT | 3.96 | 6.31 | 4.48 | 3.62 | 1.93 | 4.23 | 4.92 | 4.63 | 2.03 | 3.66 | 6.08 | 6.47 | 1.92 | 2.11 | 2.05 | 5.27 | 1.48 | 3.29 | 1.32 | 4.26 |
| GCTGCTAGGTCAACTTATGGTCAGCTAAAGCTCG | 4.49 | 2.98 | 0.539 | 2.52 | 0.4 | 3.87 | 2.95 | 3.14 | 0.913 | 2.31 | 4.77 | 4.25 | -0.352 | -0.235 | 2.49 | 2.17 | -0.587 | 3.6 | 0.316 | 4.4 |
| TCTCGGAGGACACGAAGGGCAGAGCTTTCCAGAG | 0.172 | -0.265 | -0.59 | -0.711 | -1.26 | -0.128 | -0.047 | 0.753 | 1.78 | 1.13 | 1.13 | 0.0832 | -0.999 | -0.906 | -0.399 | -0.198 | -0.159 | -0.136 | -1.15 | 1.97 |
| TGAATGAGGTTAAAGATCAGGGCACGTGGCGTCG | 2.95 | 2.69 | 0.0826 | 1.81 | 0.456 | 4.53 | 5.69 | 6.11 | 4.67 | 6.24 | 2.37 | 3.82 | 1.31 | 1.27 | 0.587 | 2.32 | 0.062 | 3.3 | 0.14 | 2.41 |
| TGAATGACGTTATAAGATCAGGGAACGTTGCAAA | -0.0798 | -0.0437 | -0.351 | -0.274 | -0.245 | -0.16 | 0.208 | 0.0909 | 0.775 | 0.526 | -1.22 | -0.257 | 1.11 | 0.502 | 0.0586 | -0.0188 | -0.13 | 0.166 | 0.18 | -0.286 |
